Data from PubChem BioAssay AID1814 (Broad Institute, 2009).
Screen size: about 300,000 compounds; about 22,000 (7.3%) were called active. Inconclusive results (about 2%) are left out. This excerpt belongs to a sample that is enriched for actives. Values without a mark were called inactive. No stated cut-off is given here; in the data, active means activity score below about -60%; inconclusive means mostly about -28% to -61%; inactive means positive scores.

Assay: Activators working through SNCA 5'UTR binding (MLPCN) (AID 1814)
Settings: alpha-synuclein 5'UTR reporter, activators screen; hits give low values; tested at 7.5 µM
For Cc1cccc(N(CC(=O)Nc2ccc(-c3nc4ccc(C)cc4s3)cc2)S(C)(=O)=O)c1, the activity score was -159% (active). With COc1ccc(-c2csc(Nc3ccc(O)cc3)n2)cc1 the activity score was -170% (active). With c1ccc(CN2CCC(N=C3NN=C(c4ccc5c(c4)OCCO5)CS3)CC2)cc1 the activity score was -223% (active). For COc1ccc2c(c1)O/C(=C\c1ccccc1O)C2=O, the activity score was -94.2% (active). For CC(=O)Nc1ccc(/C=C/C(=O)c2ccccc2)cc1, the activity score was -201% (active). In the case of Cc1ccc(NC(=O)NC(=O)c2ccccc2)cc1F, the activity score is reported as -128% (active). In the case of CCc1c(C)nc2cc(-c3cccs3)[nH]n2c1=O, the activity score is reported as -81% (active). For Cc1cccc(NC(=O)COc2ccc(Br)cc2C)n1, the activity score was -210% (active). O=C(c1ccc(Cl)cc1)N1N=C(c2ccccn2)CC1(O)C(F)(F)F (stereo not given) showed an activity score of 68.6%. For COC(=O)/C(=C1\Oc2ccc(C(C)(C)C)cc2S1)C(F)(F)F, the activity score was -189% (active). For Cc1nc2cc(NCc3cccs3)ccc2n1C, the activity score was -107% (active). With CCC(=O)Nc1nc2ccccc2n1Cc1ccccc1C the activity score was 65.5%. For COc1ccc(-c2onc3ccc(C(C)=O)cc23)cc1, the activity score was -120% (active). In the case of Cc1ccc(Nc2nc(N)nc(CSc3nnc(C)s3)n2)cc1, the activity score is reported as -63.8% (active). In the case of O=C(Nc1ccc(Br)cn1)c1ccc([N+](=O)[O-])cc1Cl, the activity score is reported as -92.4% (active). For Cc1ccc(CSc2nc3[nH]ncc3c(=O)[nH]2)cc1, the activity score was -78% (active). With Cc1cccc(C(=O)Nc2ccc(C(=O)/C=C/c3cccs3)cc2)c1 the activity score was -92.4% (active). With Cc1cc(Nc2ccc(Br)cc2)nc2ccccc12 the activity score was -83.2% (active). For CCN(CC)S(=O)(=O)c1cc(C(=O)Nc2ccccn2)ccc1C, the activity score was -79.9% (active). In the case of CCCCC(=O)Nc1nc(C)c(-c2csc(Nc3ccc(Cl)cc3)n2)s1, the activity score is reported as -62.8% (active). With O=C(NCCSc1ccccc1)c1ccco1 the activity score was -162% (active). In the case of CC(Cc1cccs1)NC(=O)NC1CCCCC1 (stereo not given), the activity score is reported as -95.9% (active). For COc1ccccc1-c1cc(C(=O)N2CCCCC2)no1, the activity score was -93.5% (active). For C1=C(CCNc2ncnc3c2cnn3-c2ccccc2)CCCC1, the activity score was -141% (active). With Cc1cccc(NC(=O)c2ccc3ccccc3n2)n1 the activity score was -103% (active). With CCN(CC)C(=O)CSc1ncnc2c1cnn2-c1ccccc1 the activity score was -129% (active). In the case of Cn1c(SCc2c(F)cccc2Cl)nnc1-c1cnccn1, the activity score is reported as -126% (active). For CC(C)c1ccc(/C=C2\NC(=O)NC2=O)cc1, the activity score was -66.1% (active). In the case of CC1CCCCC1NC(=O)/C(C#N)=C/C=C/c1ccccc1[N+](=O)[O-] (stereo not given), the activity score is reported as -239% (active). With CN(c1cccc(NC(=O)Nc2ccc(Cl)cc2)c1)S(C)(=O)=O the activity score was -112% (active).
